The record followed here is PubChem BioAssay (Tox21).

Results filed as inconclusive are left out. Unmarked numbers belong to inactive results. The source made the active and inactive calls. Unless noted, calls follow the shape of the dose curve; as a rule, active = well fitted curve in the direction sought with a large enough effect in the repeat runs; inconclusive = weak or mixed curves; inactive = no such curve, though single readings can be large; an effect the other way counts as inactive or inconclusive.

Test [1] in a line: qHTS assay to identify small molecule antagonists of the thyroid receptor (TR) signaling pathway - cell viability counter screen (AID 743064). Also: nearly all actives have a fitted effect of over 50% in size. The method, boiled down: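 GH3.TRE-Luc cells, 4 h pre-plating; cpd + T3 1 nM final; 37 °C 23.5 h; CellTiter-Fluor 30 min; fluorescence read.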
(qHTS replaces the single test concentration by a dilution series.)

Test [2] in a line: qHTS assay to identify small molecule antagonists of the thyroid receptor (TR) signaling pathway (AID 743065). Also: series mostly up to about 70 µM; nearly all actives have a fitted effect of over 55% in size. The procedure, abridged:
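GH3.TRE-Luc rat pituitary cells carrying two TR response elements driving luciferase were plated for 4 h, given compound plus 1 nM T3 (final), and incubated 23.5 h at 37 C. ONE-Glo luminescence measured reporter inhibition; CellTiter-Fluor fluorescence tracked cytotoxicity.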

In test [3] the test system is thyroid hormone receptor (rat, GH3 cells). The test can be described thus: qHTS assay to identify small molecule agonists of the thyroid receptor (TR) signaling pathway (AID 743066; calls by dose curve).
Test [4] is described as follows: qHTS assay to identify small molecule antagonists of the estrogen receptor alpha (ER-alpha) signaling pathway - cell viability counter screen (AID 743074; calls by dose curve;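 also: HEK293 cells carrying ER-alpha-UAS-bla reporter stimulated with 17beta-estradiol; nearly all actives have a fitted effect of over 45% in size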).
Test [5] in a line: qHTS assay to identify small molecule antagonists of the estrogen receptor alpha (ER-alpha) signaling pathway using the BG1 cell line - cell viability counter screen (AID 743081).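 Also: compound given together with 17beta-estradiol as the ER stimulus; series mostly up to about 70 µM; nearly all actives have a fitted effect of over 45% in size.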
Test [6] deals with Aromatase (Homo sapiens) (UniProt P11511). The test can be described thus: qHTS assay to identify aromatase inhibitors (AID 743083). Also: series mostly up to about 70 µM; nearly all actives have a fitted effect of over 55% in size.
Aromatase (Homo sapiens), sequence (P11511 whole entry, looked up): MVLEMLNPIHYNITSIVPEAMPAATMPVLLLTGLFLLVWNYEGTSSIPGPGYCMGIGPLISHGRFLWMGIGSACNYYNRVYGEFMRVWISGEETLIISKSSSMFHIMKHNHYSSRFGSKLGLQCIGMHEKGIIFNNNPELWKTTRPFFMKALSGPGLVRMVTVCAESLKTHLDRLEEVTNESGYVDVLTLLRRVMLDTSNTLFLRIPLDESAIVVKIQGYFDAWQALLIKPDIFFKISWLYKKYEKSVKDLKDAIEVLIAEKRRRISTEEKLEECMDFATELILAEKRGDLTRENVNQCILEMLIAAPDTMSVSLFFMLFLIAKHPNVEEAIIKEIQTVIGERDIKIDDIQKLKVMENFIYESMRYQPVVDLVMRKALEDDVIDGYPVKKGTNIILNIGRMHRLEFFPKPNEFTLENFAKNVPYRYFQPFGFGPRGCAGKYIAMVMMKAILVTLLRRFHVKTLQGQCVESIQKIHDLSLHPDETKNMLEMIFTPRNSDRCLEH
The nature of test [7]: qHTS assay to identify aromatase inhibitors - cell viability counter screen (AID 743084).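 Also: cells stimulated with testosterone during compound exposure; nearly all actives have a fitted effect of over 55% in size.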
The target in test [8] is Aryl hydrocarbon receptor (Homo sapiens) (UniProt P35869). The test can be described thus: qHTS assay to identify small molecule that activate the aryl hydrocarbon receptor (AhR) signaling pathway (AID 743085). Also: nearly all actives have a fitted effect of over 15% in size. Also: potency is read from the fitted curve at half-maximal effect.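 As to activation: HG2L7.5c1 human HepG2 liver cells with stably integrated DRE-driven firefly reporter; series mostly up to about 70 µM.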 The procedure, abridged: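 Luminescence read-out: ONE-Glo reagent, 30 min at room temperature, in HG2L7.5c1 HepG2 reporter cells treated 24 h at 37C. Viability was measured beforehand by CellTiter-Fluor fluorescence after 30 min at 37C.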
Aryl hydrocarbon receptor (Homo sapiens), sequence (P35869 whole entry, looked up): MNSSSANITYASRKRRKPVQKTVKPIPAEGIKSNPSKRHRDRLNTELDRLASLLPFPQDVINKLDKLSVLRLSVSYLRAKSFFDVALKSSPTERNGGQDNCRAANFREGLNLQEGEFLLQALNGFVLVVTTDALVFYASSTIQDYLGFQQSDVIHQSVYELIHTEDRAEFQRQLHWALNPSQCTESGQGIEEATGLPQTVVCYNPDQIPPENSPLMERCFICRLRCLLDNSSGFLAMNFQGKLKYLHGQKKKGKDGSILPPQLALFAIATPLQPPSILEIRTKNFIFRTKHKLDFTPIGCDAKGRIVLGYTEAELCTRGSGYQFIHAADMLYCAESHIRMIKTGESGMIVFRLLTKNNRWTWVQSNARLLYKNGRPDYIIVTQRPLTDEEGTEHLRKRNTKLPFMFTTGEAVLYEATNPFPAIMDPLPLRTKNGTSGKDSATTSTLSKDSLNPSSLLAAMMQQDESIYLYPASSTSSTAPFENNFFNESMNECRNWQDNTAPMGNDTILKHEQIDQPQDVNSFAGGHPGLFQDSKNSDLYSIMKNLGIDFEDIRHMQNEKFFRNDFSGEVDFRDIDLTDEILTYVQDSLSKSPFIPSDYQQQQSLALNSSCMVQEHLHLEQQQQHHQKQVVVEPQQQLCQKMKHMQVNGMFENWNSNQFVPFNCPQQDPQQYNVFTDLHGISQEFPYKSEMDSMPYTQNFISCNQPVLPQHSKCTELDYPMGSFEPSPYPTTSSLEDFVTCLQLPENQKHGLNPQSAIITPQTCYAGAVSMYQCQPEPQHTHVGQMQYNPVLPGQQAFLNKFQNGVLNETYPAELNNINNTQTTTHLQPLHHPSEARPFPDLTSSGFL

Test [9] is described as follows: qHTS assay to identify small molecule that activate the aryl hydrocarbon receptor (AhR) signaling pathway - cell viability counter screen (AID 743086).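 Also: HepG2 liver cells carrying the AhR DRE luciferase reporter; series mostly up to about 70 µM; nearly all actives have a fitted effect of over 45% in size.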 The procedure, abridged:
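HepG2-AhR-luc (HG2L7.5c1) cells, 4000/well, were preincubated 5 h at 37C, exposed to compound in qHTS format for 24 hr at 37C, then given CellTiter-Fluor for 30 min; viability was read as fluorescence in the reporter wells.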

The target of test [10] is Peroxisome proliferator-activated receptor gamma (Homo sapiens) (UniProt P37231). The test can be described thus: qHTS assay to identify small molecule agonists of the peroxisome proliferator-activated receptor gamma (PPARg) signaling pathway (AID 743094; active = well fitted activation curve with a large enough effect in the signal ratio in the repeat runs, not every such curve was filed as active; the % refers to the signal ratio). The method, boiled down:
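Following 5 h plating at 37C, PPARg-bla HEK293H cells receive compound or DMSO for 17 h; fluorescence intensity is recorded after LiveBLAzer B/G loading for 1 h at room temperature.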

The target is the same in test [11]. The test is described as follows: qHTS assay to identify small molecule antagonists of the peroxisome proliferator-activated receptor gamma (PPARg) signaling pathway (AID 743191; calls by dose curve; also: series mostly up to about 63 µM; nearly all actives have a fitted effect of over 30% in size). The method, boiled down:
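GeneBLAzer PPARg UAS-bla HEK293H cells carrying a UAS-driven beta-lactamase reporter were plated at 3000 cells/well, preincubated 5 h at 37C, then given compound for 17 h at 37C; LiveBLAzer B/G FRET substrate was read after 1 h at room temperature.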

Test [12] in a line: qHTS assay to identify small molecule antagonists of the peroxisome proliferator-activated receptor gamma (PPARg) signaling pathway - cell viability counter screen (AID 743194). Also: nearly all actives have a fitted effect of over 55% in size. The procedure, abridged:
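PPARg-UAS-bla HEK293H cells were plated, rested 5 h at 37 C, then treated with compounds plus rosiglitazone (50 nM final) for 17 h at 37 C; viability was then read by CellTiter-Glo luminescence after 30 min at room temperature.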

A short description of test [13]: qHTS assay for small molecule agonists of the antioxidant response element (ARE) signaling pathway (AID 743202; active = well fitted activation curve with a large enough effect in the signal ratio in the repeat runs, not every such curve was filed as active; the % refers to the signal ratio; also: potency is read from the fitted curve at half-maximal effect). The procedure, abridged:
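Compounds delivered in DMSO to ARE-bla HepG2 cells (2,000 cells/well, pre-incubated 5 h) and left 16 h at 37 C. LiveBLAzer B/G FRET substrate then added for 2 h at RT before fluorescence reading.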

Test [14] is described as follows: qHTS assay for small molecule agonists of the antioxidant response element (ARE) signaling pathway - cell viability counter screen (AID 743203; calls by dose curve; also: nearly all actives have a fitted effect of over 55% in size). The method, boiled down: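 Compounds in DMSO were pinned onto ARE-bla HepG2 cells plated 5 hrs earlier at 2,000 cells/well. Sixteen hours later at 37C/5% CO2, CellTiter-Glo was added and luminescence measured after 30 min at room temperature.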

Test [15] in a line: qHTS assay for small molecule activators of the heat shock response signaling pathway - cell viability counter screen (AID 743209). Also: nearly all actives have a fitted effect of over 50% in size. The method, boiled down:
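Counter screen for cytotoxicity in HeLa HSE-bla reporter cells. Treatment was 5 h at 37 C; viability was detected by luminescent ATP assay (CellTiter-Glo) in the same wells as the beta-lactamase read.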

Test [16] can be described thus: qHTS assay for small molecule activators of the heat shock response signaling pathway (AID 743210; active = well fitted activation curve with a large enough effect in the signal ratio in the repeat runs, with a control signal flat, not every such curve was filed as active; the % refers to the signal ratio;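 also: HeLa cells with beta-lactamase reporter driven by heat shock elements; series mostly up to about 63 µM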). The method, boiled down:
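Reporter gene assay: HeLa cells stably bearing an HSE-bla construct, compound treatment 5 h at 37 C, LiveBLAzer substrate 2.5 h at RT, fluorescence intensity.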

Test [17] concerns the target Estrogen receptor (Homo sapiens) (UniProt P03372). The test can be described thus: qHTS assay to identify small molecule agonists of the estrogen receptor alpha (ER-alpha) signaling pathway (AID 743075; calls by dose curve;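 also: HEK293 GripTite cells with ER-alpha and UAS-driven beta-lactamase reporter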).
Test [18] has the same target. The test is described as follows: qHTS assay to identify small molecule agonists of the estrogen receptor alpha (ER-alpha) signaling pathway using the BG1 cell line (AID 743079). Also: nearly all actives have a fitted effect of over 20% in size. Also: potency is read from the fitted curve at half-maximal effect.
Test [19] has the same target. The test can be described thus: qHTS assay to identify small molecule antagonists of the estrogen receptor alpha (ER-alpha) signaling pathway (AID 743069; active = well fitted curve in the direction sought with a large enough effect in the signal ratio in the repeat runs, not every such curve was filed as active; the % refers to the signal ratio). The procedure, abridged: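 Estradiol-stimulated ER-alpha-UAS-bla HEK293 cells, 18 hr compound exposure at 37C. LiveBLAzer B/G substrate, 2 hr RT, fluorescence read.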
The nature of test [20]: qHTS assay to identify small molecule antagonists of the estrogen receptor alpha (ER-alpha) signaling pathway using the BG1 cell line (AID 743080; calls by dose curve;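 also: BG1 cells stimulated with 17beta-estradiol alongside compound; series mostly up to about 70 µM; nearly all actives have a fitted effect of over 25% in size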). The procedure, abridged:
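After 5 days in phenol-red-free 10% charcoal-stripped FBS medium, BG1-Luc-4E2 cells were seeded, left 24 h at 37 C, co-treated with compounds and 17beta-estradiol for 21.5 h, then assayed for viability and luciferase.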
% is scaled to controls: 0 for no effect and ±100 for the full control effect.

Estrogen receptor (Homo sapiens), sequence (P03372 whole entry, looked up): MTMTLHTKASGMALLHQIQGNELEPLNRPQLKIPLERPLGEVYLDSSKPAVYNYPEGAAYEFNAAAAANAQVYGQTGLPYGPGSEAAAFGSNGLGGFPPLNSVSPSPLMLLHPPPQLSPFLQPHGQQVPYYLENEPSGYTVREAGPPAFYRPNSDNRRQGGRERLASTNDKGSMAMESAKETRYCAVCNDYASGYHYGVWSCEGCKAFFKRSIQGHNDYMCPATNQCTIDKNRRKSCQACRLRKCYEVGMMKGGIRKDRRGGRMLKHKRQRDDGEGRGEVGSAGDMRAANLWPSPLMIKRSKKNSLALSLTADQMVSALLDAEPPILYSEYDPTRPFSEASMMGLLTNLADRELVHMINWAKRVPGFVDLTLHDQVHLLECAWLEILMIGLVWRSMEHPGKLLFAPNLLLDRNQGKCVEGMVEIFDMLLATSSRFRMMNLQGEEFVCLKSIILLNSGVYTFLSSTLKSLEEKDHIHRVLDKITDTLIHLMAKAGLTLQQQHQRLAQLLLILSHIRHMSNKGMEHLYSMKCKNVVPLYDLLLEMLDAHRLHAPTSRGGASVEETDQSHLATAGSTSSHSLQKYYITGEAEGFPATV
Peroxisome proliferator-activated receptor gamma (Homo sapiens), sequence (P37231 whole entry, looked up): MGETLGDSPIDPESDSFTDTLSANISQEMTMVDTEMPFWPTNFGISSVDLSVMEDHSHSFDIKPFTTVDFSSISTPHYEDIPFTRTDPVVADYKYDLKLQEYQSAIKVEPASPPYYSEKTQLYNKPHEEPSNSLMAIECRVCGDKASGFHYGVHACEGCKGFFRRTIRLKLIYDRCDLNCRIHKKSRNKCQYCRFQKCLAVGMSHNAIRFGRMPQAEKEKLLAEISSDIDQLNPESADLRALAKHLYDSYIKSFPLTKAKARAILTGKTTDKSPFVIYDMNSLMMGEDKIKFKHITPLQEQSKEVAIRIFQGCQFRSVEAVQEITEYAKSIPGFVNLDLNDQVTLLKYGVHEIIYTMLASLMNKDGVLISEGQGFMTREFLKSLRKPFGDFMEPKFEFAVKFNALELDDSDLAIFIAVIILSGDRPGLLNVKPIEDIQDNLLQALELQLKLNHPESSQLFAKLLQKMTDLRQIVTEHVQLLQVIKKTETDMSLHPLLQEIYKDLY

Regarding `CCC(=O)CC`, the Potency entry in [1], in test [2], in test [5], in [7], in test [8] and in test [9] was “inactive” throughout. For the same molecule, the Potency result in test [10], in test [13] and in [15] was “inactive” each time. The molecule was classed as inactive in test [3], in test [4], in test [6], in test [11], in test [12] and in test [14].
`CC(C)=CCC/C(C)=C/COC=O`: the Potency entry in test [1], in [2], in test [5], in test [7], in test [8] and in test [9] was “inactive” in each case. The Potency entry in [10], in test [13] and in test [15] was “inactive” throughout. In addition, the call in test [3], in test [4], in test [6], in test [11], in test [12] and in test [14] was inactive. Moreover, the result in [16] was inactive.
Regarding `CC(C)NCC(O)c1ccc2ccccc2c1` (stereo not given), the Potency entry in test [1], in test [2], in [5], in test [7], in test [8] and in test [9] was “inactive” in each case. Also, the Potency result in test [10], in test [13] and in [15] was “inactive” throughout. Besides, the molecule was called inactive in [3], in [4], in test [6], in [12] and in [14].
As for `Cc1ccc2c(c1)C(=O)c1ccccc1C2=O`, the Potency entry in [1], in test [2], in [17], in test [5], in test [7] and in test [9] was “inactive” throughout. Further, the Potency entry in [10] and in test [15] was “inactive” each time. In addition, the result in [3], in [4], in [6], in test [12], in [14] and in test [16] was inactive. The results for the Potency in [18], in test [8] and in [13] were 34.2 µM (active), 48.4 µM (active) and 54.3 µM (active), respectively.
On to `CC(N)CCCC(C)(C)O` (stereo not given), for which the Potency entry in [1], in [2], in test [5], in test [7], in test [8] and in test [9] was “inactive” throughout. In addition, the Potency entry in [10], in test [13] and in [15] was “inactive” each time. In addition, the molecule was called inactive in test [3], in [4], in test [6], in test [11], in test [12] and in [16].
On to `O=[N+]([O-])c1c(Cl)cc(Cl)cc1Cl`, for which the Potency entry in test [1], in [2], in test [5], in test [7], in [8] and in test [9] was “inactive” throughout. The Potency entry in [10], in [13] and in test [15] was “inactive” each time. Besides, the molecule was classed as inactive in test [3], in test [4], in test [6], in test [12] and in test [14].
As to `CN(C)CC/C=C1/c2ccccc2COc2ccc(CC(=O)O)cc21`, the Potency entry in test [1], in [2], in [5], in test [13] and in test [15] was “inactive” throughout. Further, the result in test [3], in test [4], in test [12], in [14] and in [16] was inactive.
Regarding `CCn1cc(C(=O)O)c(=O)c2cnc(N3CCCC3)nc21`, the Potency result in [1], in test [2], in test [5] and in test [9] was “inactive” each time. Moreover, the outcome in test [3] and in test [4] was inactive. The results for the activity change, negative = cytotoxicity in test [12] and in test [15] were -3.06% [at 13.2 µM] and 1.32% [at 13.2 µM], respectively. For the same molecule, the activation in [13] is -1.91% [at 8.36 µM]; in test [16], -0.943% [at 13.2 µM]. Besides, the viability change, negative = cytotoxic in test [14] is 0.125% [at 8.36 µM].
In the case of `O=C(CCCCC(=O)Nc1c(I)cc(I)c(C(=O)O)c1I)Nc1c(I)cc(I)c(C(=O)O)c1I`, the Potency entry in [1], in test [17], in test [18], in test [7], in test [8] and in test [9] was “inactive” each time. For the same molecule, the Potency result in test [10], in test [13] and in [15] was “inactive” in each case. For the same molecule, the result in test [3], in [19], in test [4], in [20], in test [6] and in test [11] was inactive. The outcome in test [12] and in test [14] was inactive.
For the molecule `COc1c2occc2c(OC)c2c(=O)cc(C)oc12`, the Potency entry in test [1], in test [2], in test [5], in test [7], in test [9] and in test [10] was “inactive” in each case. Further, the Potency result in test [13] and in test [15] was “inactive” each time. In addition, the call in [3], in [6], in test [12], in test [14] and in [16] was inactive. Moreover, the Potency in test [8] was 0.114 µM (active).
On to `CCCCC1CCC(O)CC1` (stereo not given), for which the Potency entry in test [1], in test [2], in test [5], in test [7], in [8] and in test [9] was “inactive” each time. Also, the Potency entry in test [10], in test [13] and in [15] was “inactive” throughout. Besides, the result in [3], in test [4], in [6], in [12], in test [14] and in [16] was inactive.
For `CCCCCCCCCCCCCCC(=O)NC(CO)CCCCCCCCCCCCCC` (stereo not given), the Potency result in [1], in test [17], in test [18], in [5], in test [7] and in test [8] was “inactive” throughout. The Potency result in test [9], in test [10], in test [13] and in test [15] was “inactive” in each case. Moreover, the call in test [3], in test [19], in test [4], in [20], in test [6] and in [11] was inactive. In addition, the molecule was called inactive in test [12] and in [14].
`CO[C@@]1(NC(=O)Cc2cccs2)C(=O)N2C(C(=O)O)=C(COC(N)=O)CS[C@@H]21`: the Potency entry in [1], in [17], in test [18], in [5], in test [7] and in [8] was “inactive” in each case. For the same molecule, the Potency entry in test [9], in test [10], in [13] and in [15] was “inactive” throughout. For the same molecule, the result in [3], in [19], in [4], in [20], in test [6] and in test [11] was inactive. Also, the molecule was classed as inactive in test [12], in test [14] and in test [16].
With `Cc1ccnc(N)c1`, the Potency result in test [1], in [2], in test [5], in [7], in test [9] and in [10] was “inactive” throughout. In addition, the Potency result in test [13] and in test [15] was “inactive” throughout. The molecule was classed as inactive in [3], in test [4], in [6], in test [11], in [12] and in test [14]. Also, the molecule was classed as inactive in test [16].
With `N[C@@H](Cc1ccc(O)cc1)C(=O)O`, the Potency entry in test [1], in [2], in [5], in test [7], in test [8] and in test [9] was “inactive” in each case. Moreover, the Potency result in [10] was “inactive”. In addition, the call in test [3], in [4] and in test [6] was inactive. Besides, the activity change, negative = cytotoxicity in test [12] is 3.31% [at 13.2 µM]; in [15], -1.43% [at 13.2 µM]. Besides, the activation in test [13] is -7.61% [at 8.36 µM]; in test [16], 0.612% [at 13.2 µM]. Moreover, the viability change, negative = cytotoxic in test [14] is 19.5% [at 8.36 µM].
